# FBW7 act = FBW7 E3 ligase activators, primary screen, biochemical, AlphaScreen, human; AlphaScreen FBW7–phospho-cyclin E peptide binding, activator screen; actives 0.13% (n = 650,000); AID 1259310, 2017; F-box/WD repeat-containing protein 7 (Homo sapiens), Q969H0; normalized activity (activation), % at 26.1 µM; in the data active = normalized activity above about 1.9%;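 note: purified mutant Fbw7 with reduced substrate affinity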
# TEAD-YAP inh = TEAD-YAP interaction inhibition, primary screen, TEAD-YAP interaction inhibitor project, luminescence, HEK-TIYL cells; TEAD-Gal4/YAP UAS-luciferase luminescence; inhibition, % at 9.12 µM; actives 1.4% (n = 640,000); in the data active = inhibition above about 32%;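 note: 0% = median of test compound wells and 100% = reference inhibitor wells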
# MITF inh = MITF inhibitors, primary screen, biochemical, AlphaScreen, human. actives 0.91% (n = 650,000). AlphaScreen MITF homodimerization, bead proximity signal. inhibition, % at 2.6 µM. Microphthalmia-associated transcription factor (Homo sapiens), O75030; in the data active = inhibition above about 50%;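 note: 0% = vehicle wells with protein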
# GPR151 activ = activators of human GPR151, primary screen, cell-based, PathHunter beta-arrestin, luminescence. PathHunter beta-arrestin GPR151 cells. AID 1508602, 2020. actives 1% (n = 650,000). activation, % at 11.2 µM; in the data active = activation above about 4.9%;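 note: 0% = median of compound wells and 100% = cells with positive control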
# Target sequence (Q8TDV0 whole entry, looked up): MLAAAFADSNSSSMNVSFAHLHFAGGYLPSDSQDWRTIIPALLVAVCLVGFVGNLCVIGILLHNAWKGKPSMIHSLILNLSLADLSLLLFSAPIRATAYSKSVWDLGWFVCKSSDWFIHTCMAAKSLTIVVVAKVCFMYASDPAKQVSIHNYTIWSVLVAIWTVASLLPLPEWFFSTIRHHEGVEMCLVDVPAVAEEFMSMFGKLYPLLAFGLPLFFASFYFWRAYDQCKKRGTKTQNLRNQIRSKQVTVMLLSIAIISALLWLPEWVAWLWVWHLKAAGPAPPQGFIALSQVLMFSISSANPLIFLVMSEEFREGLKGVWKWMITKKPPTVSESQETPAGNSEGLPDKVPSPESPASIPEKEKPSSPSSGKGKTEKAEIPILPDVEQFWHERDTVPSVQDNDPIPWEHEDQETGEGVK
# MITF confirm = MITF inhibitors, retest of hits, confirmation, biochemical, AlphaScreen, triplicate. AlphaScreen MITF homodimerization, biotin/His-MITF beads. inhibition, % at 2.6 µM. shares compounds with MITF inh. AID 1259372, 2018. actives 16% (n = 4,700);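 active = inhibition above a cutoff derived from the DMSO control wells, cut at about 28% in these data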;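 note: 0% = MITF dimer wells with DMSO only; inhibitors lower the bead chemiluminescence by keeping MITF from dimerizing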
# AlphaScreen DR = AlphaScreen optical interference compounds, dose response, counter-screen, biochemical, HTS; shares compounds with MITF inh; AlphaScreen optical interference counterscreen, cell-free; IC50, µM; actives 6% (n = 480); call rule not given here
# AS interf ctr = AlphaScreen optical interference compounds, counter-screen for MITF inhibitor project, biochemical, triplicate; shares compounds with MITF inh; LysRS AlphaScreen counterscreen, signal interference; inhibition, % at 2.6 µM; actives 7.6% (n = 4,700);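 active = inhibition above a cutoff derived from the DMSO control wells, cut at about 30% in these data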
# An asterisk follows results filed as active; x = not tested or not shown. Sampled rows, rich in hits. Any-hit rate of the full collection: about 3.4%.
SMILES,FBW7 act,TEAD-YAP inh,MITF inh,GPR151 activ,MITF confirm,AS interf ctr,others
Cn1c(=O)c(=O)n(C)c2cc(S(=O)(=O)N3CCc4ccccc43)ccc21,-0.2,-2.8,14.2,0.1,x,x,
O=C(COC(=O)CNC(=O)c1ccccc1F)Nc1ccc(F)cc1,-0.1,1.8,-5.0,-0.9,x,x,
COc1cccc(OC)c1OCCN(C)C,0.0,5.3,58.7*,-0.5,21.8,-6.6,
COc1cc(Nc2cccc(C(N)=O)c2)cc(OC)c1OC,0.0,-0.1,72.8*,-1.2,3.5,4.5,
c1nc(Nc2ccc(N3CCOCC3)cc2)c2[nH]c(NCCN3CCOCC3)nc2n1,-0.2,7.2,15.5,-1.7,x,x,
CC(=O)c1cc2c(cc1NC(=O)c1ccccc1)OCCO2,0.2,-0.1,13.3,-0.5,x,x,
C=CCNC(=O)c1ccccc1NC(=O)c1cccc(OC)c1,0.0,-1.1,11.7,-0.5,x,x,
NC(=O)COC(=O)c1oc2ccccc2c1COc1ccccc1,0.7,11.3,64.0*,-1.3,15.9,19.8,
COc1cccc(-c2nc(C3CCN(C(C)=O)CC3)n3ccc(Cl)cc23)c1,-0.3,1.9,77.0*,-0.4,7.1,12.8,
CCOC(=O)c1c(NC(=O)/C=C/c2ccc(Cl)cc2Cl)sc2c1CCCC2,0.4,2.6,19.0,0.0,x,x,
O=C(Nc1c2c(nn1-c1cccc(Cl)c1)CSC2)c1ccc(Br)o1,-0.1,8.2,52.8*,1.2,2.5,-2.4,
N#Cc1ccccc1OCC(=O)N/N=C/c1ccc(O)c([N+](=O)[O-])c1,-0.1,-14.2,-5.9,1.3,x,x,
CCc1ccc(CN2CCN(S(=O)(=O)Cc3ccccc3)CC2)cc1,-0.3,15.1,60.0*,-1.8,6.5,12.8,
CN(C)S(=O)(=O)c1ccc(C(=O)N=c2sc3cc(Br)ccc3n2C)cc1,0.2,13.8,17.9,-0.1,x,x,
Cc1ccc2cc3c(N)c(C(=O)Nc4ccc5c(c4)OCCO5)sc3nc2c1,-0.1,70.8*,8.8,-0.5,x,x,
O=C(Nc1ccc(F)cc1)c1ccccc1Br,0.1,-50.6,8.9,-2.1,x,x,
COCCNCCCOc1ccc(C(C)(C)c2ccccc2)cc1,0.2,10.2,84.9*,-1.1,1.9,7.2,
N#CCSc1nc2ccccc2c(=O)n1NC(=O)c1ccccc1,-0.1,82.5*,66.9*,-8.0,1.9,10.3,
O=C1c2cccnc2C(=O)N1c1ccccc1F,-0.4,0.5,56.8*,0.8,18.6,30.9*,
O=C(Cc1cn(-c2ccc(Cl)nn2)c2ccccc12)NCc1ccccc1,0.0,-9.4,71.6*,0.9,7.6,4.8,
CSc1ccc(S(=O)(=O)N2CCN(Cc3ccccc3)CC2)cc1,0.6,-3.7,19.8,-1.8,x,x,
CN(C)C1=C/C(=N/S(=O)(=O)c2ccccc2)c2ccccc2C1=O,-0.3,90.3*,58.5*,1.7,x,x,
O=C(CC1CCCC1)N1CCN(c2ccc(-c3ccccn3)nn2)CC1,-1.3,-15.3,110.8*,-1.4,110.9*,100.6*,
CCc1ccc2oc(-c3ccc(NC(=O)c4ccc([N+](=O)[O-])o4)cc3)nc2c1,0.1,-21.4,6.0,0.3,x,x,
CN(C(=O)Cn1ncc2c(=O)oc3ccccc3c21)c1cccc(C(F)(F)F)c1,0.0,6.8,5.2,1.2,x,x,
SMILES,FBW7 act,TEAD-YAP inh,MITF inh,GPR151 activ,MITF confirm,AS interf ctr,others
C=C(C)CN(CC)Cc1ccc([N+](=O)[O-])o1,-0.2,-1.8,64.9*,1.5,23.2,16.1,
CC(=O)c1ccc(NC(=O)c2ccc(S(=O)(=O)NC3CCCC3)cc2)cc1,0.4,-4.0,8.1,-0.3,x,x,
CCN1C(=O)C(O)(CC(=O)c2ccc(C)cc2)c2ccccc21 (stereo unspecified),0.3,-3.3,-4.9,1.4,x,x,
COc1cccc(CN2CCC3(CCC(CNC(=O)c4csc(C)n4)O3)CC2)c1OC (stereo unspecified),-0.1,-3.2,-28.0,0.1,x,x,
COc1cc(NC(=O)c2ccc3nc(Nc4ccc(-n5ccnc5)cc4)sc3c2)cc(OC)c1OC,-0.1,2.8,57.4*,0.5,3.5,7.6,
N#Cc1c(C#N)c(N)n(N)c1N,-0.8,-2.2,93.8*,0.9,94.7*,73.0*,
COc1ccc(OC)c(CN2CCN(Cc3cccnc3)CC2)c1,0.1,10.9,82.2*,-0.9,-11.5,-0.1,
c1cncc(-c2cc(NCCCn3ccnc3)nc(-c3cccnc3)n2)c1,-0.8,7.9,65.3*,1.6,28.5*,38.9*,
CCN1CCN(CC(=O)N/N=C/c2cc(Br)cs2)CC1,0.6,19.9,67.8*,0.3,-0.9,3.1,
Nc1cccc(/N=C/c2nc(-c3ccc(Br)cc3)oc2O)n1,0.2,-5.1,-0.1,-0.1,x,x,
CCCOc1ccccc1C(=O)Nc1nnc(SCC)s1,0.8,-3.6,67.3*,-2.0,20.5,12.2,
COc1ccc2ccccc2c1/C=C1/SC(=S)NC1=O,0.0,2.4,0.9,-0.7,x,x,
COC(=O)COc1ccc(S(=O)(=O)Nc2ccc(C(N)=O)cc2)cc1C,-0.2,3.0,-7.5,-1.1,x,x,
COc1ccc(CN2CCN(C3CCCC3)CC2)c(OC)c1,-0.2,-6.4,65.8*,-1.0,15.4,10.3,
O=C(c1ccccc1[N+](=O)[O-])N1CCOCC1,0.0,5.7,-1.8,0.2,x,x,
O=C1CCCN1CCn1cnc2c(NCCO)nc(N3CCN(c4ccccn4)CC3)nc21,0.3,-1.3,17.4,1.8,x,x,
CCOC(=O)C1=C(C)N=c2s/c(=C/c3cc(Br)c(Br)o3)c(=O)n2C1c1cccs1 (stereo unspecified),-0.3,-10.4,3.0,-1.2,x,x,
O=C(c1cccnc1)N1CCN(Cc2ccc(F)cc2)CC1,0.1,3.0,78.8*,1.4,7.4,3.6,
COc1ccc(CN2CCc3nnc(C(NS(C)(=O)=O)C(C)C)n3CC2)c(C)c1C (stereo unspecified),0.0,-4.5,5.1,-0.4,x,x,
O=C(/C=C/c1cn(-c2nc(-c3ccccc3)c3cc(Br)ccc3n2)[n+](-c2ccccc2)c1)c1ccccc1,0.1,-18.1,76.6*,-0.7,6.1,10.5,
O=C1C=C(N2CCCC2)C2(CCCCC2)O1,-0.1,11.5,-0.6,-1.5,x,x,
COc1ccc(CCNCC(=O)Nc2ccccc2N2CCCCC2)cc1,0.0,-4.1,60.7*,0.1,8.8,15.8,

# Screening results as filed in PubChem.
